Data on 45 compounds can be found in article PMC4336329 (PLoS ONE, 2015).

About 14,000 (4.5%) of roughly 310,000 compounds showed an effect of 50% or more. Effects have a minus sign here. For the sample, strong results were picked, then their nearest neighbours and some compounds at random.
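Note: peak tail current of the secondary pulse compared with the same well before compound.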

The target in the test is human ether-à-go-go-related gene (hERG) potassium channel (human, UniProt Q12809). As to the kind of experiment: primary screen, population patch clamp on CHO cells stably expressing hERG; higher = less effect of the substance.
Sequence of human ether-à-go-go-related gene (hERG) potassium channel (Q12809 whole entry, looked up): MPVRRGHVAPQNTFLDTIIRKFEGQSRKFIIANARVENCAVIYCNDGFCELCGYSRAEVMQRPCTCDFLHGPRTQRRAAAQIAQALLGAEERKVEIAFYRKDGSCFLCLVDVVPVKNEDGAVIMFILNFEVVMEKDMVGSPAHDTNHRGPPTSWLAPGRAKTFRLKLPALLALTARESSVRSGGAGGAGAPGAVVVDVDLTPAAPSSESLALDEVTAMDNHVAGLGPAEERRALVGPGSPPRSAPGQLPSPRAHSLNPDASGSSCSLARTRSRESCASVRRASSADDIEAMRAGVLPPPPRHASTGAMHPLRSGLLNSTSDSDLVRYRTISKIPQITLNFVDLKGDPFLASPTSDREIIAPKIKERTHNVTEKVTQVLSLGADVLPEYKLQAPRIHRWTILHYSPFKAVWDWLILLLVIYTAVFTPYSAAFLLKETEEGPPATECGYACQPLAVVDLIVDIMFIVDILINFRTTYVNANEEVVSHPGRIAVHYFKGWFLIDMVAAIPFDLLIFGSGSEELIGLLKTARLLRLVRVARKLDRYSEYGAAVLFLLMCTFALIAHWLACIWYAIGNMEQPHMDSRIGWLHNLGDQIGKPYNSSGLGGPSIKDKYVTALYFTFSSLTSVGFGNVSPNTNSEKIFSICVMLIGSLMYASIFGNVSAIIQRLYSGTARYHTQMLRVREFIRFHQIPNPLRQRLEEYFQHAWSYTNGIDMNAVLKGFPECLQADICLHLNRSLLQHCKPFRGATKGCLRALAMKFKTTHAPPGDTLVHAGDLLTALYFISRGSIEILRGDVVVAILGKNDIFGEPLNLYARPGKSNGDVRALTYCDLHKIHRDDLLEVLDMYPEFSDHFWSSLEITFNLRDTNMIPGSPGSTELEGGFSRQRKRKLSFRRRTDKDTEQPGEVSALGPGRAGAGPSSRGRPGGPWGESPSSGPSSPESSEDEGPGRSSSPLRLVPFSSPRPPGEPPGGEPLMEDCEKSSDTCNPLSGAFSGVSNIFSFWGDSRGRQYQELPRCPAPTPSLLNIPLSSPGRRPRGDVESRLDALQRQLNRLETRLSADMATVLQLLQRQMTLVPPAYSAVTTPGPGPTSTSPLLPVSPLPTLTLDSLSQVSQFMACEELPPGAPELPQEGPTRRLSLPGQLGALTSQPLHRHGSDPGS
In the case of `CCN1CCN(S(=O)(=O)c2ccc(Cl)c(C(=O)N(C)CCOc3ccc(Cl)cc3)c2)CC1`, the “hERG current change (%, negative = inhibition) at 10uM” value was -52.8%.

With `Cc1ccc(SCC(=O)Nc2cccc(C(=O)NC(C)(C)C)c2)cc1`, the “hERG current change (%, negative = inhibition) at 10uM” value was 4.17%.

For `CCOC(=O)c1c(C)[nH]c(C)c1S(=O)(=O)NCCc1sccc1C`, the “hERG current change (%, negative = inhibition) at 10uM” value was -0.705%.

Take `CC(NS(C)(=O)=O)C(c1cccs1)N1CCN(c2ccc(F)cc2)CC1` (stereo not drawn): the “hERG current change (%, negative = inhibition) at 10uM” value is listed as -11.4%.

Turning to `CC1OC(OCC2OC(Oc3c(-c4ccc(O)cc4)oc4cc(O)cc(O)c4c3=O)C(O)C(O)C2O)C(O)C(O)C1O` (stereo not drawn), the “hERG current change (%, negative = inhibition) at 10uM” value is given as 13.7%.

On to `COc1nc(OC)nc(N2CCC(NC(=O)C(Cc3ccc(C(C)C)cc3)NC(C)=O)CC2)n1` (stereo not drawn), for which the “hERG current change (%, negative = inhibition) at 10uM” value was determined as 5.87%.

Regarding `O=C(CN1C(=O)c2cccc3cccc1c23)NCc1cccnc1`, the “hERG current change (%, negative = inhibition) at 10uM” value amounted to 2.05%.

With `Cc1ccccc1C(=O)N1CCN(c2ccc(NC(=O)c3cccnc3)cc2)CC1`, the “hERG current change (%, negative = inhibition) at 10uM” value is -23%.

For `CCc1cccc(NC(=O)c2cccc(S(=O)(=O)N3CCN(C)CC3)c2)c1`, the “hERG current change (%, negative = inhibition) at 10uM” value is -53.9%.

With `Clc1cccc(OCCCCN2CCCCC2)c1`, the “hERG current change (%, negative = inhibition) at 10uM” value is on record as -36.6%.

On to `Nc1c(Cl)cc(C(=O)c2c3ccc(C(F)(F)F)cc3[n+]([O-])n2CCC[NH3+])cc1Cl.[Cl-]`, for which the “hERG current change (%, negative = inhibition) at 10uM” value was -57.6%.

As for `O=C(NC1CCCCCC1)C(=S)NCc1ccccc1`, the “hERG current change (%, negative = inhibition) at 10uM” value was found to be 5.94%.

As for `CSc1sc(C(=O)N2CCc3ccccc32)cc1S(=O)(=O)C(C)C`, the “hERG current change (%, negative = inhibition) at 10uM” value is given as 14.2%.

In the case of `Cc1cccc(-c2nnc(SCC3CNC(=O)O3)n2-c2ccc(Cl)cc2)c1` (stereo not drawn), the “hERG current change (%, negative = inhibition) at 10uM” value is on record as -40.3%.

Regarding `Cc1ccc(-c2nnc(N3CCN(C(=O)c4ccco4)CC3)c3ccccc23)cc1`, the “hERG current change (%, negative = inhibition) at 10uM” value is given as -75.2%.

On to `O=C(Nc1nnc(C2=COCCO2)o1)c1ccc(Br)cc1`, for which the “hERG current change (%, negative = inhibition) at 10uM” value is -0.63%.

`Cc1cc(C)c2[nH]c(=O)c(CN(Cc3cccs3)C(=S)NCc3ccco3)cc2c1`: the “hERG current change (%, negative = inhibition) at 10uM” value is on record as -15.7%.

As to `CCNC(=O)CSc1nc2cc([N+](=O)[O-])ccc2n1-c1cccc(C(F)(F)F)c1`, the “hERG current change (%, negative = inhibition) at 10uM” value is listed as -35.8%.

Turning to `Brc1ccc2c(c1)OCCOCCOCCOCCOCCO2`, the “hERG current change (%, negative = inhibition) at 10uM” value is -76.4%.

Regarding `CCOc1ccc(C(=O)Nc2c3c(nn2-c2ccccc2)CS(=O)(=O)C3)cc1`, the “hERG current change (%, negative = inhibition) at 10uM” value is 4.84%.

In the case of `CC(C)CC(=O)C(=O)[O-].[Na+]`, the “hERG current change (%, negative = inhibition) at 10uM” value is given as -0.864%.

Turning to `COc1ccc(NC(=O)CCc2nc3ccccc3s2)c(OC)c1`, the “hERG current change (%, negative = inhibition) at 10uM” value stood at -0.68%.

Consider `CCc1nc(SCC(=O)N2CCC(C)CC2)c2c(=O)n(C)c(=O)n(C)c2n1`, for which the “hERG current change (%, negative = inhibition) at 10uM” value was -11.6%.

Take `Cc1ccc(OCCn2c(=O)cnc3ccccc32)cc1`: the “hERG current change (%, negative = inhibition) at 10uM” value is reported as -9.95%.

As for `CC(C)NCCCOc1ccc(Cl)cc1Br.O=C(O)C(=O)O`, the “hERG current change (%, negative = inhibition) at 10uM” value is -54.4%.

As to `CSc1ncc(CN2CCCC(C(=O)c3ccc(C(C)(C)C)cc3)C2)cn1` (stereo not drawn), the “hERG current change (%, negative = inhibition) at 10uM” value is -31.9%.

For `COCc1ccc(C(=O)N2CCCC(C(=O)c3ccc(SC)cc3)C2)o1` (stereo not drawn), the “hERG current change (%, negative = inhibition) at 10uM” value was determined as -41.6%.

In the case of `CCOC(=O)Cc1csc(NS(=O)(=O)c2ccc([N+](=O)[O-])cc2)n1`, the “hERG current change (%, negative = inhibition) at 10uM” value is reported as 7.89%.

As for `COc1cccc(C(=O)C2CCCN(Cc3ccc4nonc4c3)C2)c1` (stereo not drawn), the “hERG current change (%, negative = inhibition) at 10uM” value was -48.5%.

`CC1CCC(C)(NS(=O)(=O)OCC(Cl)(Cl)Cl)CC1` (stereo not drawn): the “hERG current change (%, negative = inhibition) at 10uM” value is -21.7%.

Regarding `c1ccc(NC2=Nc3cccc4cccc2c34)cc1`, the “hERG current change (%, negative = inhibition) at 10uM” value was 1.71%.

For the compound `O=C(NCc1ccccc1)N1CCn2c(nc3ccccc32)C1`, the “hERG current change (%, negative = inhibition) at 10uM” value was 2.53%.

On to `CO/N=C/c1cn(-c2ccc(Cl)cc2)nn1`, for which the “hERG current change (%, negative = inhibition) at 10uM” value stood at -2.53%.

As for `CS(=O)(=O)c1cccc(C(=O)Nc2cccc(-c3nc4ccccc4[nH]3)c2)c1`, the “hERG current change (%, negative = inhibition) at 10uM” value was -56.7%.

Take `COc1ccc(-c2cc(C(=O)N3CCN(c4ncccn4)CC3)c3ccccc3n2)cc1`: the “hERG current change (%, negative = inhibition) at 10uM” value is reported as -33.4%.

As for `Cc1cc(Cl)ccc1OCCCC(=O)NNC(=O)c1ccncc1`, the “hERG current change (%, negative = inhibition) at 10uM” value was -30.2%.

Take `N=c1n(CCOc2ccccc2)c2ccccc2n1CCN1CCOCC1`: the “hERG current change (%, negative = inhibition) at 10uM” value is on record as -42.9%.

Consider `COc1cccc(N(C(=O)Cn2nnc(-c3cccs3)n2)C(C(=O)NC2CCCCC2)c2ccncc2)c1` (stereo not drawn), for which the “hERG current change (%, negative = inhibition) at 10uM” value is reported as 8%.

For `CN(C)C=O.NS(=O)(=O)c1cccc(NC(=O)CSc2nc3nc(-c4cccs4)cc(C(F)(F)F)c3c(=O)[nH]2)c1`, the “hERG current change (%, negative = inhibition) at 10uM” value is recorded as 7.85%.

With `O=C(CCC(=O)N1CCN(C(=O)c2ccco2)CC1)c1ccc(F)cc1`, the “hERG current change (%, negative = inhibition) at 10uM” value was -66.7%.

In the case of `Cc1ccc(/C(O)=C2/C(=O)C(=O)N(Cc3ccco3)C2c2cccs2)cc1` (stereo not drawn), the “hERG current change (%, negative = inhibition) at 10uM” value was -8.53%.

As to `CCOC(=O)c1sc2ncnc(NCC(c3cccs3)N(C)C)c2c1C` (stereo not drawn), the “hERG current change (%, negative = inhibition) at 10uM” value is listed as 5.57%.

As for `COc1ccc(CNc2nc3nc(C)c(Cl)c(C)n3n2)cc1OC`, the “hERG current change (%, negative = inhibition) at 10uM” value was -7.54%.

On to `COc1ccccc1CNC(=O)c1cc(-c2ccccc2)nn1CC1CC(c2cccnc2)=NO1` (stereo not drawn), for which the “hERG current change (%, negative = inhibition) at 10uM” value was -71.2%.

In the case of `O=C(Nc1ccc(C(F)(F)F)cc1)N1CCN(c2ccnc3cc(Cl)ccc23)CC1`, the “hERG current change (%, negative = inhibition) at 10uM” value was -62.2%.
